Data reported in the supplement of paper PMC8975748.
Structures can show the parent of a compound that is named as a salt.

Each molecule was assayed on Saccharomyces cerevisiae BY4741 SeMeCo community (assay: z-score of subpopulation abundance vs DMSO median, subpopulation auxotrophic for M; higher = larger share of this subpopulation than in DMSO controls). Settings: 10 µM; 24 h; SM minimal medium; subpopulation (auxotrophy): M.
Method: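 Fluorescent four-plasmid SeMeCo (self-establishing metabolically cooperating S. cerevisiae BY4741 community; plasmids pH-mRuby2, pL-mWasabi, pU-eCFP, pM-TagRFP657) was grown 24 h in minimal SM medium with each Selleck FDA-approved drug at 10 µM in 384-well plates. Cells were fixed and imaged by high-content confocal microscopy. For each auxotrophic subpopulation (and the prototroph), a z-score gives the deviation from the DMSO vehicle-control population median.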

| SMILES | z-score of subpopulation abundance |
| --- | --- |
| Cc1cc(NS(=O)(=O)c2ccc(N)cc2)no1 [Sulfamethoxazole sodium] | 0.79 |
| O=C(O)c1cc(=O)c2c(OCC(O)COc3cccc4oc(C(=O)O)cc(=O)c34)cccc2o1 [Disodium Cromoglycate] | -0.6 |
| COc1cccc2c1C(=O)c1c(O)c3c(c(O)c1C2=O)C[C@@](O)(C(=O)CO)C[C@@H]3O[C@H]1C[C@H](N)[C@H](O[C@@H]2CCCCO2)[C@H](C)O1 [Pirarubicin] | -12 |
| O=c1c(-c2ccc(O)cc2)coc2c([C@@H]3O[C@H](CO)[C@@H](O)[C@H](O)[C@H]3O)c(O)ccc12 [Puerarin] | 0.72 |
| COc1cc2c(cc1OC)-c1cc3ccc(OC)c(OC)c3c[n+]1CC2 [Palmatine] | -0.17 |
| Nc1c(CC(=O)O)cccc1C(=O)c1ccccc1 [Amfenac Sodium Monohydrate] | 0.25 |
| NC(=O)c1cn(Cc2c(F)cccc2F)nn1 [Rufinamide] | 0.02 |
| CC1(C)S[C@@H]2[C@H](NC(=O)Cc3ccccc3)C(=O)N2[C@H]1C(=O)O [Benzylpenicillin potassium] | -0.08 |
| CC(=O)OC(C)C[N+](C)(C)C (stereo not given) [Methacholine chloride] | 0 |
| Cc1nnc(SCC2=C(C(=O)O)N3C(=O)[C@@H](NC(=O)Cn4cnnn4)[C@H]3SC2)s1 [Cefazolin Sodium] | 0.3 |
| C[C@H]1COc2c(C3(N)CC3)c(F)cc3c(=O)c(C(=O)O)cn1c23 [Pazufloxacin mesylate] | -0.46 |
| CN1C[C@@H]2C[C@H]1CN2c1cc2c(cc1F)c(=O)c(C(=O)O)cn2C1CC1 [Danofloxacin Mesylate] | 0.03 |
| Cc1nc(=O)c2cc(CN(C)c3ccc(C(=O)N[C@@H](CCC(=O)O)C(=O)O)s3)ccc2[nH]1 [Raltitrexed] | 0.3 |
| CCn1cc(C(=O)O)c(=O)c2cc(F)c(N3CCNCC3)nc21 [Enoxacin] | -0.85 |
| Cc1ncc([N+](=O)[O-])n1CC(C)O (stereo not given) [Secnidazole] | -0.32 |
| O=C1NC(=O)C(c2ccccc2)(c2ccccc2)N1 [Phenytoin] | 0.07 |
| Nc1nc2c(ncn2COCCO)c(=O)[nH]1 [Aciclovir] | -0.02 |
| COc1c(N2CCNC(C)C2)c(F)cc2c(=O)c(C(=O)O)cn(C3CC3)c12 (stereo not given) [Gatifloxacin] | -0.13 |
| CC(=O)N[C@H]1[C@H]([C@H](O)[C@H](O)CO)OC(C(=O)O)=C[C@@H]1NC(=N)N [Zanamivir] | 0.82 |
| CN1CCC[C@@H]1Cc1c[nH]c2ccc(CCS(=O)(=O)c3ccccc3)cc12 [Eletriptan HBr] | 0.9 |

| SMILES | z-score of subpopulation abundance |
| --- | --- |
| CCCCOc1ccc(C(=O)CCN2CCCCC2)cc1 [Dyclonine HCl] | 0.29 |
| Nc1ccc(S(=O)(=O)Nc2nccs2)cc1 [Sulfathiazole] | -0.25 |
| C#CCC(Cc1cnc2nc(N)nc(N)c2n1)c1ccc(C(=O)N[C@@H](CCC(=O)O)C(=O)O)cc1 (stereo not given in full) [Pralatrexate] | 2.68 |
| Nc1nc(/C(=C/CC(=O)O)C(=O)N[C@@H]2C(=O)N3C(C(=O)O)=CCS[C@H]23)cs1 [Ceftibuten dihydrate] | 0.21 |
| O=C1OC(CN2CCOCC2)CN1/N=C/c1ccc([N+](=O)[O-])o1 (stereo not given) [Furaltadone HCl] | 0.83 |
| CN[C@H](CC(C)C)C(=O)N[C@H]1C(=O)N[C@@H](CC(N)=O)C(=O)N[C@H]2C(=O)N[C@H]3C(=O)N[C@H](C(=O)N[C@H](C(=O)O)c4cc(O)cc(O)c4-c4cc3ccc4O)[C@H](O)c3ccc(c(Cl)c3)Oc3cc2cc(c3O[C@@H]2O[C@H](CO)[C@@H](O)[C@H](O)[C@H]2O[C@H]2C[C@](C)(N)[C@H](O)[C@H](C)O2)Oc2ccc(cc2Cl)[C@H]1O [Vancomycin HCl] | 0.48 |
| CN1CCC(=C2c3ccccc3CCc3sccc32)CC1 [Pizotifen Malate] | 0.26 |
| OCCOc1ccc(/C(=C(/CCCl)c2ccccc2)c2ccccc2)cc1 [Ospemifene] | 0.43 |
| CN1C(C(=O)Nc2ccccn2)=C(O)c2ccccc2S1(=O)=O [Piroxicam] | -0.1 |
| CCN(CC)CCOC(=O)c1ccc(N)cc1Cl [Chloroprocaine HCl] | 0.42 |
| COc1ccc(C[C@H](N)C(=O)N[C@H]2[C@@H](O)[C@H](n3cnc4c(N(C)C)ncnc43)O[C@@H]2CO)cc1 [Puromycin 2HCl] | 0.81 |
| N#CC(c1ccc(Cl)cc1)c1c(Cl)cc(-n2ncc(=O)[nH]c2=O)cc1Cl (stereo not given) [Diclazuril] | 0.92 |
| Nc1ccc(S(=O)(=O)Nc2cnc3ccccc3n2)cc1 [Sulfaquinoxaline sodium] | 1.16 |
| CC(=O)OCC1=C(C(=O)O)N2C(=O)[C@@H](NC(=O)Cc3cccs3)[C@H]2SC1 [Cephalothin] | 1.49 |
| CC(Cc1ccc(O)c(O)c1)C(C)Cc1ccc(O)c(O)c1 (stereo not given) [Nordihydroguaiaretic acid (NDGA)] | -0.1 |
| Cc1cc(-n2c(=O)[nH]c(=O)n(C)c2=O)ccc1Oc1ccc(SC(F)(F)F)cc1 [Toltrazuril] | -0.11 |
| C#C[C@]1(O)CC[C@H]2[C@@H]3CCC4=CCCC[C@@H]4[C@H]3CC[C@@]21C [Lynestrenol] | -1.23 |
| COc1cc(N)c(Cl)cc1C(=O)NC1CCN(CCCOc2ccc(F)cc2)CC1OC (stereo not given) [Cisapride] | -1.29 |
| CO[C@@H]1[C@@H](OC(N)=O)[C@@H](O)[C@H](Oc2ccc3c(O)c(NC(=O)c4ccc(O)c(CC=C(C)C)c4)c(=O)oc3c2C)OC1(C)C [Novobiocin Sodium] | -0.26 |
| CCCc1nn(C)c2c(=O)[nH]c(-c3cc(S(=O)(=O)N4CCN(C)CC4)ccc3OCC)nc12 [Sildenafil Citrate] | 0.03 |
